Assay results as given in PubChem BioAssay (EPA / NIEHS).
Active and inactive are the calls of the source. Rule for the calls: active = hit-call score of the fitted dose curve at least 0.9, where 1 is the maximum; inactive = score below 0.9.

The molecules below were run on Vascular cell adhesion molecule 1 (VCAM1), VCAM1 (gene 7412) (assay: BSK_hDFCGF_VCAM1: BioMAP Diversity Plus: hDFCGF Assay for Vascular cell adhesion molecule 1 (VCAM1) Biomarker Activity (AID 2283065)). Conditions: primary human foreskin fibroblasts; actives raise or lower the signal.
Description: BSK_hDFCGF is a cell-based, multiplexed-readout assay that uses foreskin fibroblast, a human skin primary cell, with measurements taken at 24 hours after chemical dosing in a 96-well plate.BSK_hDFCGF_VCAM1 is an assay component measured in the BSK_hDFCGF assay. It measures VCAM-1 antibody related to regulation of gene expression using ELISA technology.Data from the assay component BSK_hDFCGF_VCAM1 was analyzed into 1 assay endpoint. This assay endpoint, BSK_hDFCGF_VCAM1, was analyzed with bidirectional fitting relative to DMSO as the negative control and baseline of activity. Using a type of binding reporter, gain or loss-of-signal activity can be used to understand changes in the signaling as they relate to the gene VCAM1. Furthermore, this assay endpoint can be referred to as a primary readout, because this assay has produced multiple assay endpoints where this one serves a signaling function. To generalize the intended target to other relatable targets, this assay endpoint is annotated to the cell adhesion molecules intended target family, where the subfamily is Immunoglobulin CAM.
The levels of cell surface (or secreted, indicated by the prefix "s") biomarker endpoints were measured by ELISA. Overt cytotoxicity to cells in confluent adherent cultures (all systems other than the BT system) was assessed by measuring total protein levels using sulforhodamine B (SRB) staining in parallel cultures at the time of biomarker measurements, indicated as SRB endpoints. For proliferation assays for adherent cell types, individual cell types are cultured at sub-confluence and relative cell numbers quantified by SRB staining at time points optimized for each system (48 h: 3C and CASM3C systems; 72 h: BT and HDF3CGF systems; 96 h: SAg system). SRB was performed by staining cells with 0.1% SRB after fixation with 10% TCA and reading wells at 560 nm.Viability and proliferation of PBMC (T cells) was quantified by Alamar Blue reduction for the SAg and BT systems. For PBMC viability (referred to as PBMC Cytotoxicity within the assay endpoint names), cells were plated (75,000/well in a 96-well plate) and then chemical samples added for 1 h before addition of activators, SEB and TSST-1 (20 ng/mL final concentration each). Cells were incubated for 90 h. Then, Alamar Blue (20 uL/well) (Invitrogen, Cat DAL1100) was added for 6 h, and the plates were read with a fluorescence microplate reader at 546/580 nm (excitation/emission). For PBMC proliferation, cells were plated and activated as above but incubated for only 16 h prior to addition of Alamar Blue. Plates were read after 6 h.

Row | Structure (SMILES) | outcome | AC50
1 | COc1ccc(/C=C/S(=O)(=O)NC(=O)c2ccc(C)cc2Cl)cc1 | inactive | –
2 | CNS(=O)(=O)c1cc(C(=O)N2CCC(CCN3C4CCC3CC(n3c(C)nc5ccccc53)C4)(c3cccc(F)c3)CC2)c(Cl)cc1F (stereo not given) | inactive | –
3 | COC(=O)c1ccccc1O | inactive | –
4 | CC(C)c1cccc(C(C)C)c1N1C(=O)c2ccc(O)cc2C1=O | – | 13.8 µM (active)
5 | CC(O)CN(CCN(CC(C)O)CC(C)O)CC(C)O (stereo not given) | inactive | –
6 | O=C1OC(=O)C2C3C=CC(C3)C12 (stereo not given) | inactive | –
7 | CC(C)CCCCCCCOC(=O)CCCCC(=O)OCCCCCCCC(C)C | inactive | –
8 | CC(C)(O)c1coc(S(=O)(=O)NC(=O)Nc2c3c(cc4c2CCC4)CCC3)c1 | inactive | –
9 | CCCCCCCCO | inactive | –
10 | COC(=O)CC(=O)OC | inactive | –
11 | Fc1ccccc1[C@@H](F)COC1CCC(Nc2ncnc3[nH]ncc23)CC1 (stereo not given in full) | inactive | –
12 | CC(=O)OC[C@H]1O[C@@](COC(C)=O)(O[C@H]2O[C@H](COC(C)=O)[C@@H](OC(C)=O)[C@H](OC(C)=O)[C@H]2OC(C)=O)[C@@H](OC(C)=O)[C@@H]1OC(C)=O | inactive | –
13 | CCOc1cccc(-n2cc(C(=O)N3CCN(c4cc(C(=O)O)c5ccccc5c4)CC3)nc2-c2ccc(C)cc2)c1 | – | 12.9 µM (active)
14 | CCc1cc(SCc2sc(-c3ccc(C(F)(F)F)cc3)nc2CN2CCN(c3ccc(OC)cc3)CC2)ccc1OCC(=O)O | – | 3.57 µM (active)
15 | CC(C)CCCCCCOC(=O)c1ccc(C(=O)OCCCCCCC(C)C)c(C(=O)OCCCCCCC(C)C)c1 | inactive | –
16 | CCCCCCCCCCCCc1ccccc1 | inactive | –
17 | O=C(O)c1cccc(N(Cc2cccnc2)c2ccc(OC(F)F)c(OC(F)F)c2)c1 | – | 1.27 µM (active)
18 | CCCCC(CC)COC(=O)CCCCCCCCC(=O)OCC(CC)CCCC (stereo not given) | inactive | –
19 | Cc1ccc(C)c(O)c1 | inactive | –
20 | CCN(C(=O)c1cc(C)cc(OC[C@H](C)Nc2ccncc2)c1)C(C)C | inactive | –

Row | Structure (SMILES) | outcome | AC50
21 | COc1ccc(-n2nc(C(F)F)cc2-c2ccc(S(C)=O)cc2)cc1 (stereo not given) | inactive | –
22 | COCCOCCOCCOC | inactive | –
23 | CC[C@H](C)C(=O)O[C@H]1C[C@@H](C)C=C2C=C[C@H](C)[C@H](CC[C@@H]3C[C@@H](O)CC(=O)O3)[C@H]21 | – | 29.8 µM (active)
24 | CN(C)c1ccc(Cc2ccc(N(C)C)cc2)cc1 | inactive | –
25 | NC(=O)NO | inactive | –
26 | O=C1CCCCCN1 | inactive | –
27 | Oc1ccc2c(c1)-c1ccccc1C2 | inactive | –
28 | CC/C(=C\C(=N/O)C(N)=O)C(C)[N+](=O)[O-] (stereo not given) | inactive | –
29 | Cc1c(-c2cccnc2)c2ccccc2n1CCCCC(=O)O | inactive | –
30 | Cn1c(=O)cc(Oc2ccc(F)cc2F)c2cnc(NCC(C)(C)O)nc21 | – | 0.92 µM (active)
31 | COc1cccc(-c2ccc(/C=C\CN3CCCCCC3)cc2Cl)c1 | – | 30.5 µM (active)
32 | O=C(O)CCN(C1(C(=O)NO)CCCC1)S(=O)(=O)c1ccc(Oc2ccc(F)cc2)cc1 | inactive | –
33 | CC(C)=CCCC(C)CCO (stereo not given) | inactive | –
34 | CCOC(=O)c1ccc(C2CCC(NC[C@H](O)COc3ccc(O)c(NS(C)(=O)=O)c3)CC2)cc1 (stereo not given in full) | – | 8.27 µM (active)
35 | C1=CCCC=CCCC=CCC1 | inactive | –
36 | CC(=O)c1ccc2c(c1)[C@H](NC(=O)c1ccc(F)cc1)[C@@H](O)C(C)(C)O2 | inactive | –
37 | O=c1[nH]c2ccc(S(=O)CCN3CCC(Cc4ccc(F)cc4)CC3)cc2o1 (stereo not given) | inactive | –
38 | O=P(OC(CCl)CCl)(OC(CCl)CCl)OC(CCl)CCl | inactive | –
39 | O=C(NS(=O)(=O)/C=C/c1ccccc1)c1ccc(F)cc1Cl | inactive | –
40 | CC[C@H]1OC(=O)[C@H](C)[C@@H](O[C@H]2C[C@@](C)(OC)[C@@H](O)[C@H](C)O2)[C@H](C)[C@@H](O[C@@H]2O[C@H](C)C[C@H](N(C)C)[C@H]2O)[C@](C)(O)C[C@@H](C)C(=O)[C@H](C)[C@@H](O)[C@]1(C)O | inactive | –
